From PubChem BioAssay (NCATS)
“And” between values parts separate entries of the source, which are not always exact repeats. Identical values can stand only once. Records with an inconclusive call do not appear. Where a call stands in place of a potency, no number is given. The source made the active and inactive calls. Unless noted, the call rests on the fitted dose curve; in most records, active means well fitted curve in the direction sought with a large enough effect; inconclusive means small, poorly fitted or top-dose-only effect, or another doubt; inactive means no such curve, though single readings can be large; an effect the other way counts as inactive or inconclusive.

How the values were obtained:
[1] = Cell Viability - HepG2 (AID 433; calls by dose curve;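 further: potency means the concentration at half of the fitted maximal effect; potency for ATP loss meaning cytotoxicity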); conditions: qHTS
How it was run: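 Cytotoxicity is scored as loss of intracellular ATP in HepG2 cells exposed to compounds for 40 h. Concentration-response curves, normalized to DMSO and 100 uM tamoxifen, give AC50 values.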

[2] = Cell Viability - Mesenchymal (AID 546); conditions: mesenchymal cells viability, qHTS; activity change, negative = cytotoxicity: at 91.7 µM (top of the series);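 further: cells exposed to compound for 40 hours before reading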
How it was run: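 Normal human renal glomerulus-derived kidney mesenchymal cells, 1000 per well in complete medium, were treated with compounds for 40 hr at 37 °C. Viability was read as intracellular ATP by CellTiter-Glo luminescence; AC50 values came from Hill-equation fits of qHTS concentration-response data.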

[3] = Cell Viability - LYMP2-021 (AID 974); conditions: LYMP2-021 lymphoblastoid cells viability; series mostly up to 92.2 µM;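 further: compound exposure lasts 24 hours at 37 °C; nearly all actives have a fitted effect of over 55% in size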; further: potency means the concentration at half of the fitted maximal effect
How it was run: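 Human lymphoblastoid LYMP2-021 cells, 2500/well in complete medium, treated 24 hours at 37 C. Intracellular ATP by CellTiter-Glo luminescence (30 min, RT); AC50 from Hill fits of concentration-response.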

[4] = Cell Viability - LYMP2-025 (AID 976); conditions: LYMP2-025 lymphoblastoid cell viability; series mostly up to 92.2 µM
How it was run: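 Human lymphoblastoid LYMP2-025 cells, 2500/well, exposed 24 h at 37 C in complete medium in 1536-well qHTS. Viability as cellular ATP by CellTiter-Glo luminescence; AC50 from Hill fits of concentration-response data.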

[5] = Cell Viability - LYMP2-018 (AID 985); conditions: LYMP2-018 lymphoblastoid cells, viability (qHTS); series mostly up to 92.2 µM;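 further: compound exposure lasted 24 hr at 37 °C; nearly all actives have a fitted effect of over 50% in size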; further: potency means the concentration at half of the fitted maximal effect
How it was run: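 Human lymphoblastoid LYMP2-018 cells, 2500/well, settled 5 hr at 37 C then exposed to compound 24 hr at 37 C; intracellular ATP measured by CellTiter-Glo luminescence. AC50 from Hill-equation concentration-response fits.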

[6] = Cell Viability - LYMP2-022 (AID 987); conditions: LYMP2-022 lymphoblastoid cell viability; series mostly up to 92.2 µM; further: nearly all actives have a fitted effect of over 55% in size; further: potency means the concentration at half of the fitted maximal effect
How it was run: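 LYMP2-022 lymphoblastoid cells (2500/well, complete medium) were treated with compounds for 24 hours at 37 C; intracellular ATP was then read by CellTiter-Glo luminescence after 30 min at room temperature. AC50 values were derived from Hill-equation fits.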

[7] = Cell Viability - LYMP1-002 - Assay at 40 hr (AID 994); conditions: LYMP1-002 lymphoblastoid cell viability; series mostly up to 92.2 µM; further: nearly all actives have a fitted effect of over 60% in size; further: potency means the concentration at half of the fitted maximal effect
How it was run: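 LYMP1-002 human lymphoblastoid cells (2500/well, complete medium) were treated with compounds for 40 hr at 37 C. Intracellular ATP was measured by CellTiter-Glo luminescence, and AC50 values came from Hill-equation fits of concentration-response data; tetraoctylammonium bromide was the positive control.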

[8] = qHTS assay for environmental chemicals that activate the Aryl hydrocarbon Receptor (AhR) signaling pathway (AID 651777); conditions: 1A2-DRE human hepatoma cells, luciferase, 24 h; activation: stronger effect = higher value; further: nearly all actives have a fitted effect of over 15% in size
How it was run: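 Human hepatoma 1A2-DRE cells stably carrying a DRE/CYP1A2 promoter–luciferase reporter, 1,200 cells/well, exposed to compound 24 hr at 37 C. Luciferase read by One-Glo luminescence after 30 min at room temperature; increased signal marks AhR activation.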

[9] = Cell Viability - LYMP1-003 - Assay at 40 hr (AID 964); conditions: LYMP1-003 lymphoblastoid viability; series mostly up to 92.2 µM; further: nearly all actives have a fitted effect of over 60% in size; further: potency means the concentration at half of the fitted maximal effect
How it was run: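 LYMP1-003 human lymphoblastoid cells, 2500/well, preincubated 5 h at 37 C, then treated with compound for 40 h at 37 C. Intracellular ATP read by CellTiter-Glo luminescence after 30 min at room temperature; AC50 from Hill-equation fits.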

[10] = Cell Viability - LYMP2-013 (AID 970); conditions: LYMP2-013 lymphoblastoid cells viability; series mostly up to 92.2 µM; further: nearly all actives have a fitted effect of over 55% in size; further: potency means the concentration at half of the fitted maximal effect
How it was run: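 Human lymphoblastoid LYMP2-013 cells, 2500/well, treated 24 h at 37 C in complete medium; viability as intracellular ATP by CellTiter-Glo luminescence after 30 min. AC50 from Hill fits of qHTS concentration-response.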

[11] = Cell Viability - LYMP2-017 (AID 972); conditions: LYMP2-017 lymphoblastoid cell viability; series mostly up to 92.2 µM; further: nearly all actives have a fitted effect of over 55% in size; further: potency means the concentration at half of the fitted maximal effect
How it was run: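 LYMP2-017 human lymphoblastoid cells (2500/well) settled 5 hr at 37 C, then exposed to compound 24 hr at 37 C in complete medium. Viability taken as intracellular ATP by CellTiter-Glo luminescence after 30 min at RT; AC50 from Hill fits.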

[12] = Cell Viability - LYMP2-023 (AID 975); conditions: LYMP2-023 lymphoblastoid cell viability; series mostly up to 92.2 µM
How it was run: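 LYMP2-023 human lymphoblastoid cells, 2500/well, preincubated 5 hr at 37 C, then compound-treated 24 hr at 37 C in complete medium. CellTiter-Glo luminescence (ATP) after 30 min at room temperature; AC50 from Hill-equation fits; tetraoctylammonium bromide positive control.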

[13] = Cell Viability - LYMP2-002 (AID 977); conditions: LYMP2-002 lymphoblastoid cell viability, qHTS; series mostly up to 92.2 µM
How it was run: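 Luminescent ATP readout (CellTiter-Glo, 30 min room temperature) after 24 h compound exposure at 37 C of a human lymphoblastoid line, 2500 cells/well. AC50 values derived by standard Hill fitting of qHTS concentration-response data.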

[14] = Cell Viability - LYMP2-012 (AID 982); conditions: LYMP2-012 lymphoblastoid cell viability qHTS; series mostly up to 92.2 µM; further: potency means the concentration at half of the fitted maximal effect
[15] = Cell Viability - LYMP2-014 (AID 983); conditions: LYMP2-014 lymphoblastoid cells, viability qHTS; series mostly up to 92.2 µM; further: nearly all actives have a fitted effect of over 50% in size
How it was run: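 LYMP2-014 human lymphoblastoid cells, 2500/well, treated 24 h at 37 C in complete medium; viability by CellTiter-Glo ATP luminescence after 30 min at room temperature. AC50 from Hill fits of qHTS concentration-response; tetraoctylammonium bromide positive control.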

[16] = Cell Viability - LYMP2-016 (AID 984); conditions: LYMP2-016 lymphoblastoid cell viability, qHTS; series mostly up to 92.2 µM; further: nearly all actives have a fitted effect of over 55% in size
How it was run: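 Acute toxicity in a Coriell human lymphoblastoid line is scored as loss of intracellular ATP over 24 h of treatment in complete medium. CellTiter-Glo signal is fitted across concentrations with the Hill equation to give AC50.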

[17] = Cell Viability - LYMP2-020 (AID 986); conditions: series mostly up to 92.2 µM; further: nearly all actives have a fitted effect of over 55% in size; further: potency means the concentration at half of the fitted maximal effect
How it was run: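 Human lymphoblastoid LYMP2-020 cells (2500/well) preincubated 5 h at 37 C, then treated 24 h at 37 C. Viability measured as intracellular ATP by CellTiter-Glo luminescence after 30 min at room temperature; AC50 from Hill fits.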

[18] = Cell Viability - LYMP2-024 (AID 988); conditions: LYMP2-024 lymphoblastoid cell viability; series mostly up to 92.2 µM; further: nearly all actives have a fitted effect of over 60% in size; further: potency means the concentration at half of the fitted maximal effect
How it was run: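 Human lymphoblastoid LYMP2-024 cells (2500/well) rested 5 hr, then treated with compound for 24 hr at 37 C in complete medium. Viability was measured as intracellular ATP by CellTiter-Glo luminescence. AC50 values came from Hill-equation fits.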

[19] = qHTS assay for small molecule antagonists of retinoid X receptor alpha signaling (AID 588546; active means well fitted inhibition curve with a large enough effect in the signal ratio, with a control signal flat, not every such curve was filed as active; the % refers to the signal ratio;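 further: cells stimulated with 9-cis-retinoic acid as agonist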); conditions: HEK293T RXRa-UAS-bla, beta-lactamase ratio, antagonist mode; measured here: W530 green channel, cytotoxicity proxy
How it was run: (§1)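 Beta-lactamase reporter inhibition, read as CCF4 fluorescence ratio (ex 405, em 460/530 nm) after 2 h at RT. HEK293T UAS-bla cells, 2500/well, were stimulated with 9-cis-RA at 500 or 100 nM final alongside test compound for 18 h at 37 C.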

[20] = biological target: Retinoic acid receptor RXR-alpha (Homo sapiens) (UniProt P19793); assay: as above; conditions: HEK293T RXRa-UAS-bla, beta-lactamase ratio, antagonist mode
How it was run: as §1

Sequence of Retinoic acid receptor RXR-alpha (Homo sapiens) (P19793 whole entry, looked up): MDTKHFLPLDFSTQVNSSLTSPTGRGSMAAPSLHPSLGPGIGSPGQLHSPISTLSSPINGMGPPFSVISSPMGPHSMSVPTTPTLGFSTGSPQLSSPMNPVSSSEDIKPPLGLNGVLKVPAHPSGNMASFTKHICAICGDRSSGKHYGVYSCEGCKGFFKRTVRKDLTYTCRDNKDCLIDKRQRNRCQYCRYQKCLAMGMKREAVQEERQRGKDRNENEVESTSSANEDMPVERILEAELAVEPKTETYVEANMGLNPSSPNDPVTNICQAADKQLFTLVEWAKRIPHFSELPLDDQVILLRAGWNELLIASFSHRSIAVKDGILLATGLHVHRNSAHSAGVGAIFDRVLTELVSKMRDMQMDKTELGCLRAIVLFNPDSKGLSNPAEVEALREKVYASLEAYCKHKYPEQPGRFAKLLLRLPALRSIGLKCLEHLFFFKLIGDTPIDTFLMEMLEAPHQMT

Structure (SMILES) | Potency [1] | Potency [2] | Potency [3] | Potency [4] | Potency [5] | Potency [6] | Potency [7] | activation [8] | Potency [9] | Potency [10] | Potency [11] | Potency [12] | Potency [13] | Potency [14] | Potency [15] | Potency [16] | Potency [17] | Potency [18] | max response [19] | max response [20]
O=C(OCC1CO1)C1CCCCC1C(=O)OCC1CO1 (configuration not stated) | > 92 µM (inactive) | inactive | 50.1 µM (active) | inactive | 39.8 µM (active) | 39.8 µM (active) | 39.8 µM (active) | 0.749% (inactive) |  |  |  |  |  |  |  |  |  |  |  | 
Cc1cc(=O)oc2cc(O)cc(O)c12 | > 92 µM (inactive) | inactive | inactive | inactive | inactive | inactive | inactive | 8.78% (inactive) | inactive | inactive | inactive | inactive | inactive | inactive | inactive | inactive | inactive | inactive |  | 
C/C=C1/C(=O)C[C@H]2[C@@H]3CCC4=CC(=O)CC[C@]4(C)[C@H]3CC[C@]12C | > 92 µM (inactive) |  |  |  | 50.1 µM (active) | 39.8 µM (active) |  | 1.95% (inactive) | 39.8 µM (active) | 50.1 µM (active) | 50.1 µM (active) |  |  | 39.8 µM (active) |  |  | 39.8 µM (active) | 39.8 µM (active) |  | 
O=[N+]([O-])c1cc(N(CCO)CCO)ccc1NCCO |  |  |  | inactive | inactive | inactive | inactive | -2.68% (inactive) and -1.58% (inactive) |  |  |  |  | inactive | inactive | inactive | inactive | inactive | inactive | 5.15% and -22.9% | 0.262% (inactive) and 0.951% (inactive)
CCCCCCCC/C=C\CCCCCCCC(=O)N(CCO)CCO | > 92 µM (inactive) |  | inactive | inactive | inactive | inactive | inactive | 2.99% (inactive) | inactive | inactive | inactive | inactive | inactive | inactive | inactive | inactive | inactive | inactive |  | 
Oc1cc(Cl)cc(Cl)c1Cl | > 92 µM (inactive) | inactive |  | inactive | inactive | inactive | inactive | 2.22% (inactive) | inactive | inactive | inactive | inactive | inactive | inactive | inactive | inactive |  |  |  | 
O=C(OCc1ccccc1)c1ccccc1O | > 92 µM (inactive) | inactive | inactive | inactive | inactive | inactive | inactive | -0.76% (inactive) and -0.296% (inactive) | inactive | inactive | inactive | inactive | inactive | inactive | inactive | inactive | inactive | inactive | -7.45% and -18.3% | -0.686% (inactive) and -0.189% (inactive)
CC(C)(C)C(=O)C1C(=O)c2ccccc2C1=O |  | inactive | inactive | inactive | inactive | inactive | inactive | 5.77% (inactive) | inactive | inactive | inactive | inactive | inactive |  | inactive | inactive | inactive | inactive |  | 
